Source: PubChem BioAssay (National Center for Advancing Translational Sciences (NCATS))
This excerpt belongs to a sample that is enriched for hits.
IMPase cell inh – qHTS Assay for Identifying the Cell-Membrane Permeable IMPase Inhibitors. Inositol monophosphatase 1 (Rattus norvegicus), P97697. CHO-M1 cells, IP1 accumulation, HTRF TR-FRET ratio. inhibition (IP1 accumulation), % at 46.1 µM. 120,000 tested, under 10 active. AID 901, 2007; active = well fitted curve in the direction sought with a large enough effect in the signal ratio, not every such curve was filed as active; inconclusive = small, poorly fitted or top-dose-only effect, or a change in a side signal; inactive = no such curve, though single readings can be large or run the other way; the % refers to the signal ratio;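 also: cells stimulated with carbachol in lithium chloride buffer; higher means more IMPase inhibition seen as more IP1 and lower FRET ratio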
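Seeded CHO-M1 cells were dosed with compound at up to 46 uM, stimulated with carbachol for 30 min, then lysed in IP-One detection reagents. Higher IP1 lowers the TR-FRET signal.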
ALOX12 inhib – qHTS Assay for Inhibitors of 12-hLO (12-human lipoxygenase); 0.12% of 150,000 active; purified 12-hLO, xylenol orange hydroperoxide absorbance; Polyunsaturated fatty acid lipoxygenase ALOX12 (Homo sapiens), P18054; AID 1452, 2008; Potency, µM (highest dose often 57.1 µM), actives largely listed as inhibitors; also: nearly all actives have a fitted effect of over 55% in size
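Hydroperoxide formation by human 12-lipoxygenase from 40 uM arachidonic acid was followed colorimetrically via ferric-xylenol orange complex, using the 573/405 nm absorbance ratio. Enzyme concentration was 150 nM, with 30 min reaction at room temperature.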
15-hLO-2 inh – qHTS Assay for Inhibitors of 15-hLO-2 (15-human lipoxygenase 2). AID 881, 2007. Polyunsaturated fatty acid lipoxygenase ALOX15B (Homo sapiens), O15296. purified 15hLO-2, xylenol orange hydroperoxide absorbance. 0.56% of 110,000 active. Potency, µM (top dose mostly 57.1 µM), usual class: inhibitors; also: nearly all actives have a fitted effect of over 60% in size
Target sequence (O15296 whole entry, looked up): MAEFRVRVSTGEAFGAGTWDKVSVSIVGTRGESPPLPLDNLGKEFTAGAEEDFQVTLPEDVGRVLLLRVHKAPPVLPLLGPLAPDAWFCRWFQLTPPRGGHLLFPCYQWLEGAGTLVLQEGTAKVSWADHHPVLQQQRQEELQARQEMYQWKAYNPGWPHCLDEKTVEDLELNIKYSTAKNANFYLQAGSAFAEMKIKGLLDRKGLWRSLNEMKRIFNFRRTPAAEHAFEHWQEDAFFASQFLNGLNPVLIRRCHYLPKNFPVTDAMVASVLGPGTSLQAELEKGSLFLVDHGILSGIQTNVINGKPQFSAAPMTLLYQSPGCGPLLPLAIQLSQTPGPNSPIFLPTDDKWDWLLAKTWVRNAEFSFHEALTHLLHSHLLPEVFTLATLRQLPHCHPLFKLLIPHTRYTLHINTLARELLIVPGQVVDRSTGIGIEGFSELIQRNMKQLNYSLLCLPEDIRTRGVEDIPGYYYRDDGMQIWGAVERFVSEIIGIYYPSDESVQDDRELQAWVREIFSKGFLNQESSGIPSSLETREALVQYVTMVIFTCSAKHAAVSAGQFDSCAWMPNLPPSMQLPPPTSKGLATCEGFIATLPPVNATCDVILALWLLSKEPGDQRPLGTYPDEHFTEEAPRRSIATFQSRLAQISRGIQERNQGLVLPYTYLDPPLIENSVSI
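Purified human 15hLO-2 (50 nM) preincubated 15 min with compound, then 45 uM arachidonic acid for 90 min at RT in 25 mM Hepes pH 7.5, 0.01% Triton X-100. Hydroperoxide detected by Fe-xylenol orange; 573/405 nm absorbance ratio.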
Of the large screens only hits and unclear results are named; the others gave an inactive call. Unless noted, calls follow the shape of the dose curve; as a rule, active = well fitted curve in the direction sought with a large enough effect; inconclusive = small, poorly fitted or top-dose-only effect, or another doubt; inactive = no such curve, though single readings can be large; an effect the other way counts as inactive or inconclusive.

CN1/C(=C\C(=S)NC(=O)c2ccc([N+](=O)[O-])cc2)C(C)(C)c2ccccc21	none (no result: 15-hLO-2 inh)
CCOC(=O)C1=C(Cc2ccc(Cl)cc2)C(=O)c2ccccc2C1=O	ALOX12 inhib inconclusive, 15-hLO-2 inh 10µM
Cc1ccc(N(CC(=O)N/N=C/c2cc(C)n(-c3ccccc3)c2C)S(C)(=O)=O)c(C)c1	none
c1ccc(Oc2nnc(-c3cccs3)c3ccccc23)cc1	none (no result: IMPase cell inh, 15-hLO-2 inh)
CCOC(=O)C1=C(C)N=C2c3ccccc3C(=O)C2C1c1ccc(Cl)cc1 (configuration not stated)	none
Cc1cccc(C)c1-n1c(C)cc(/C=N/NC(N)=S)c1C	ALOX12 inhib inconclusive, 15-hLO-2 inh 20µM
O=c1c2ccccc2sn1-c1ccccc1	ALOX12 inhib 13µM, 15-hLO-2 inh 1.3µM
C#CC[N+](C)(C)CCCCCCCCCC	none (no result: 15-hLO-2 inh)
CC[n+]1c(/C=C2\C=C(C)CC(C)C2)sc2ccccc21 (configuration not stated)	15-hLO-2 inh inconclusive
CC(C)OCC(O)Cn1c(N2CCCC2)nc2c1c(=O)[nH]c(=O)n2C (configuration not stated)	none
Cc1cc(-c2ccc(N=Nc3ccc4c(S(=O)(=O)O)cc(S(=O)(=O)O)c(N)c4c3O)c(C)c2)ccc1N=Nc1ccc2c(S(=O)(=O)O)cc(S(=O)(=O)O)c(N)c2c1O	IMPase cell inh inconclusive, 15-hLO-2 inh 20µM
CN1c2cccc3cccc(c23)N(C)C1(C)C	15-hLO-2 inh 15.8µM
CCOC(=O)C1=C(C)NC(=O)NC1c1cn(-c2ccccc2)nc1-c1ccc(OC(C)C)cc1 (configuration not stated)	none (no result: ALOX12 inhib, 15-hLO-2 inh)
O=C(c1nc2ccccc2s1)N1CCSCC1	none
O=C(CCc1ccccc1)NNC(=S)NC(=O)c1ccccc1	none
O=C(Nc1cccc(C(F)(F)F)c1)C(SCCO)c1ccccc1 (configuration not stated)	none (no result: 15-hLO-2 inh)
Cc1cccc(N2CCN(C(=O)c3csc4ccccc34)CC2C)c1 (configuration not stated)	none (no result: 15-hLO-2 inh)
CCCn1c(SCC(=O)NC23CC4CC(CC(C4)C2)C3)n[nH]c1=O	none
O=C(CSc1nnnn1-c1ccccc1)CC(=O)Nc1ccc(Cl)cc1	ALOX12 inhib 10µM
O=S(=O)(O)c1ccc(N=Nc2ccccc2)cc1	none (no result: IMPase cell inh)
O=C1/C(=C\c2ccco2)SC(=S)N1c1ccccc1	none (no result: IMPase cell inh, 15-hLO-2 inh)
Cc1ccc(Cl)cc1N1CCN(C(=O)c2ccc(NS(=O)(=O)c3c(C)noc3C)cc2)CC1	none
CC1(C)Cc2c(ccc3ccccc23)C(=O)N1	none
CCCCCCCC[N+](CCCCCCCC)(CCCCCCCC)CCCCCCCC	ALOX12 inhib inconclusive, 15-hLO-2 inh 31.6µM (no result: IMPase cell inh)
Cc1csc(NC(=O)C2C3C=CC(C3)C2C(=O)O)n1 (configuration not stated)	none
CCOC(=O)c1c(-c2ccc(C)o2)csc1NC(=O)COC(=O)c1cccs1	ALOX12 inhib inconclusive (no result: 15-hLO-2 inh)
CCOc1cc(NC(=S)Nc2ccccc2)c(OCC)cc1NC(=O)c1ccc(OC)cc1	15-hLO-2 inh 25µM
CS(=O)(=O)Nc1ccc(C(=O)NCCSC2CCCCC2)cc1	none
O=S(=O)(O)c1ccc(N=Nc2ccc3c(S(=O)(=O)O)cccc3c2O)c2ccccc12	none (no result: IMPase cell inh)
CC[n+]1c(/C=C2\C=C(C)CC(C)(C)C2)sc2ccccc21	15-hLO-2 inh 25µM
O=C(OCCCN=C1NS(=O)(=O)c2ccccc21)c1ccccc1F	none
Cc1ccc(N2C(=O)/C(=C\c3ccco3)SC2=S)cc1	ALOX12 inhib 7.9µM, 15-hLO-2 inh inconclusive
COc1cc(/C=C2\SC(=S)N(Nc3ccccc3)C2=O)ccc1O	none (no result: IMPase cell inh, 15-hLO-2 inh)
CC(=O)OC(C(=O)NC1CCCCC1)c1ccc(C#N)cc1 (configuration not stated)	none
O=[N+]([O-])c1ccc(N/N=C/c2ccc[nH]2)cc1	ALOX12 inhib 6.31µM (no result: IMPase cell inh, 15-hLO-2 inh)
CCOC(=O)C1=C(c2ccccc2)NC(=S)NC1c1cccc([N+](=O)[O-])c1 (configuration not stated)	none (no result: 15-hLO-2 inh)
O=C1NN(c2ccccc2)C(=O)/C1=C\c1cccc(OC(=O)c2cccs2)c1	ALOX12 inhib inconclusive, 15-hLO-2 inh 16µM
COc1ccc(-c2cnn(-c3ccccc3)c2N)cc1OC	none
O=C(NCCc1ccc2c(c1)OCO2)C1CCN(S(=O)(=O)c2ccc(Cl)cc2)CC1	none
O=C(O)c1ccc2cc(-c3ccc(O)c(C45CC6CC(CC(C6)C4)C5)c3)ccc2c1	ALOX12 inhib inconclusive, 15-hLO-2 inh 7.94µM (no result: IMPase cell inh)
CCOc1cc(NC(=S)Nc2cccc(OC)c2)c(OCC)cc1NC(=O)c1ccc(C)cc1	15-hLO-2 inh inconclusive
Cc1cc(O)c(NC(=S)NC(=O)c2ccc(-c3ccc(Cl)cc3)o2)cc1C	ALOX12 inhib inconclusive, 15-hLO-2 inh 13µM
O=C(O)C1=CC(=C(c2ccc(O)c(C(=O)O)c2)c2ccc(O)c(C(=O)O)c2)C=CC1=O	IMPase cell inh inconclusive, ALOX12 inhib inconclusive, 15-hLO-2 inh 7.9µM
COc1cc(NC(=O)C2CC(=O)NC3=C2C(=O)CCC3)cc(OC)c1 (configuration not stated)	none (no result: 15-hLO-2 inh)
OC(COc1cc(Cl)c(Cl)cc1Cl)CN1CCN(c2ncccn2)CC1 (configuration not stated)	none (no result: 15-hLO-2 inh)
CC(C)N1C(=O)CC(Nc2ccc(N3CCOCC3)cc2)C1=O (configuration not stated)	ALOX12 inhib inconclusive, 15-hLO-2 inh 25.1µM
COc1cc(C(=O)O)ccc1O	none (no result: IMPase cell inh, 15-hLO-2 inh)
Nc1ccc(N=Nc2ccc(-c3ccc(O)cc3)cc2)c2ccc(S(=O)(=O)O)cc12	15-hLO-2 inh 2.51µM (no result: IMPase cell inh)
N#Cc1ccc(NC(=O)CCc2nc3ccccc3s2)cc1	none (no result: IMPase cell inh, 15-hLO-2 inh)
Cc1ccc(NC(=O)CN2C(=O)S/C(=C/c3ccc(-c4cc(C(=O)O)ccc4C)o3)C2=O)cc1C	15-hLO-2 inh 20µM
CCNC(=O)/C(=C\C=C\c1ccccc1)NC(=O)c1ccc(Br)o1	none (no result: IMPase cell inh, 15-hLO-2 inh)
N#C/C(=C\c1ccc(O)c(O)c1)C(=O)NCCCc1ccccc1	ALOX12 inhib inconclusive, 15-hLO-2 inh inconclusive
O=C(NC(=S)NCCc1ccccc1)c1ccccc1	ALOX12 inhib 18µM, 15-hLO-2 inh 13µM
Cc1ccc(-n2c3nc(=O)[nH]c(=O)c-3cc3cc([N+](=O)[O-])ccc32)cc1C	none (no result: 15-hLO-2 inh)
Cc1cc(C)c2c(=O)n(CC(=O)N3CCC(Cc4ccccc4)CC3)sc2n1	none (no result: 15-hLO-2 inh)
CCn1c(C)cc(/C=C2\SC(=O)N(CC(=O)Nc3ccc(C)c(C)c3)C2=O)c1C	15-hLO-2 inh inconclusive
CCOc1cc(/C=C2\SC(=S)N(Nc3ccccc3)C2=O)ccc1O	ALOX12 inhib inconclusive, 15-hLO-2 inh 12.6µM
COc1ccc(-n2nc3cc(C)c(NC(=O)Cc4ccc(Cl)cc4)cc3n2)cc1	none (no result: ALOX12 inhib, 15-hLO-2 inh)
O=C(NCCOc1ccccc1F)c1cc(F)c(F)cc1Cl	none (no result: IMPase cell inh, 15-hLO-2 inh)
O=C(Nc1ccc2c(c1)OCO2)N1CCN(c2ccccc2Cl)CC1	none
Nc1ccc(-c2ccc(N)c(O)c2)cc1O	none (no result: IMPase cell inh)
CCOC(=O)C1=C(c2ccccc2)NC(=S)NC1c1cc([N+](=O)[O-])ccc1OC (configuration not stated)	15-hLO-2 inh 25µM
CCC(=O)NC(c1cccs1)c1cc([N+](=O)[O-])c2cccnc2c1O (configuration not stated)	ALOX12 inhib 2.8µM (no result: IMPase cell inh, 15-hLO-2 inh)
COc1ccc(NC2CC(=O)N(C(C)C)C2=O)cc1 (configuration not stated)	none
CC1=C(C(=O)c2ccccc2)C(c2cn(-c3ccccc3)nc2-c2ccc(Cl)cc2)NC(=S)N1 (configuration not stated)	ALOX12 inhib 16µM, 15-hLO-2 inh 7.9µM
Cc1cc(/C=N/NC(=O)Cn2c3ccccc3c(=O)c3ccccc32)c(C)n1-c1ccccc1	15-hLO-2 inh 4µM
CC[C@H](c1ccc(O)cc1)[C@@H](CC)c1ccc(O)cc1	15-hLO-2 inh 10µM
